The structures appear in SMILES notation. Unmarked numbers belong to inactive results. Activity calls are given as the source filed them.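 Rule for the calls: active = calcium response above 60% of the acetylcholine maximum at human M5, as a positive modulator; inactive = the rest.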

Chain of Muscarinic acetylcholine receptor M5 (Homo sapiens) (P08912 whole entry, looked up): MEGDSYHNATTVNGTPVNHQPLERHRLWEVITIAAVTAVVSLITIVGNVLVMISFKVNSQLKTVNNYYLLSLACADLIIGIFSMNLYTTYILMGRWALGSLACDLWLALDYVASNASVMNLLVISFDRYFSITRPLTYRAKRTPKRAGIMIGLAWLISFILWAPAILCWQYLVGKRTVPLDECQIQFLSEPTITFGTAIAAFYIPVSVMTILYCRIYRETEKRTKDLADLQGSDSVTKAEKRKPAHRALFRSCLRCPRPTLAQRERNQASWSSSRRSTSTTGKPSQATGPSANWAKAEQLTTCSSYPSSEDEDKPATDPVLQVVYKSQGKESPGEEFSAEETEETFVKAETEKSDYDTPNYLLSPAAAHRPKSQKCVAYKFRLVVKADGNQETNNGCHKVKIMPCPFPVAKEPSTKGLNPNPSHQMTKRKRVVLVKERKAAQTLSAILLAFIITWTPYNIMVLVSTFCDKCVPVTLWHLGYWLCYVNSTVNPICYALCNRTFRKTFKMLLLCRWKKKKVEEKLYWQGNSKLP

This experiment concerns the target Muscarinic acetylcholine receptor M5 (Homo sapiens) (UniProt P08912). Nature of the experiment: potentiators of ACh response at human M5 – cell-based, single concentration, CHO-K1 hM5, calcium flux (AID 743100). To be noted: CHO-K1 hM5, Fluo-4 calcium flux, ACh EC20, hits give high values; at 10 µM unless noted. (Calcium assays in cells follow changes in intracellular calcium, usually with a dye or a luminescent sensor.)
As for `CCN(Cc1ccc(C#N)cc1)C(=O)C1CCN(S(=O)(=O)c2ccc3cn[nH]c3c2)CC1`, the % ACh max response was 8.37%.

Consider `[2H]C([2H])(C)N(C(=O)C1CCN(S(=O)(=O)c2ccc3cn[nH]c3c2)CC1)[C@H](C)c1ccccc1`, for which the % ACh max response was 94.6% (active).

Take `CCN(Cc1ccccc1)C(=O)C1CCN(S(=O)(=O)c2cccc(C)c2)CC1`: the % ACh max response is 63.8% [at 30 µM] (active).

For the molecule `CCN(Cc1ccccc1)C(=O)C1CCN(S(=O)(=O)c2ccc(C(C)(C)C)cc2)CC1`, the % ACh max response was 59.3% [at 30 µM].

On to `CCN(Cc1ccc(Oc2ccccc2)cc1)C(=O)C1CCN(S(=O)(=O)c2ccc3cn[nH]c3c2)CC1`, for which the % ACh max response is 39.1%.

As for `CCN(Cc1ccccc1)C(=O)C1CCN(S(=O)(=O)Cc2ccccc2Br)CC1`, the % ACh max response was 5.25% [at 30 µM].

Turning to `CCN(Cc1ccccc1)C(=O)C1CCN(S(=O)(=O)c2cccc(OC)c2)CC1`, the % ACh max response was 72.2% [at 30 µM] (active).

With `CCN([C@H](C)c1ccccc1)S(=O)(=O)C1CCN(C(=O)c2ccc3[nH]ncc3c2)CC1`, the % ACh max response was 26.9%.

Regarding `CCN(Cc1ccccc1)C(=O)C1CCN(S(=O)(=O)c2ccc(N3CCOCC3)nc2)CC1`, the % ACh max response was 70% [at 30 µM] (active).

Take `CCN(Cc1cccc(C)c1)C(=O)C1CCN(S(=O)(=O)c2ccc3cn[nH]c3c2)CC1`: the % ACh max response was 85.8% (active).

In the case of `CCN(Cc1ccccc1)C(=O)C1CCN(S(=O)(=O)Cc2cccc(C(F)(F)F)c2)CC1`, the % ACh max response is 25.5% [at 30 µM].

Regarding `COc1ccc(S(=O)(=O)N2CCC(C(=O)N(C)Cc3ccccc3)CC2)cc1`, the % ACh max response was 64.5% [at 30 µM] (active).

`CCN(Cc1ccncc1)C(=O)C1CCN(S(=O)(=O)c2ccc3cn[nH]c3c2)CC1`: the % ACh max response is 22.4%.

`CCN(Cc1ccccc1)C(=O)C1CCN(S(=O)(=O)c2ccc3cn(C)nc3c2)CC1`: the % ACh max response is 64.9% (active).

In the case of `CCN(Cc1ccc(SC)cc1)C(=O)C1CCN(S(=O)(=O)c2ccc3cn[nH]c3c2)CC1`, the % ACh max response was 14%.

On to `CCN(Cc1ccccc1)C(=O)C1CCN(S(=O)(=O)c2ccccc2OC(F)(F)F)CC1`, for which the % ACh max response was 17.5% [at 30 µM].

With `CCN(Cc1ccccc1)C(=O)C1CCN(S(=O)(=O)c2cccc3nsnc23)CC1`, the % ACh max response was 40.8% [at 30 µM].

Regarding `CCN(Cc1ccccc1)C(=O)C1CCN(S(=O)(=O)c2cc(C)ccc2C)CC1`, the % ACh max response is 24.5% [at 30 µM].

Turning to `O=C(C1CCN(S(=O)(=O)c2ccc3[nH]ncc3c2)CC1)N1Cc2ccccc2C1`, the % ACh max response is 32.5%.

Take `CCN(CC1CCN(S(=O)(=O)c2cccc(OC)c2)CC1)C(=O)c1ccccc1`: the % ACh max response is 15.2%.

Take `CCN(C(=O)C1CCN(S(=O)(=O)c2ccc3occc3c2)CC1)[C@H](C)c1ccccc1C(F)(F)F`: the % ACh max response is 34.4%.

Regarding `CCN(C(=O)C1CCN(S(=O)(=O)c2ccc(OC)cc2)CC1)[C@H](C)c1ccccc1`, the % ACh max response is 91.8% [at 30 µM] (active).

Regarding `CCN(Cc1ccccc1)C(=O)C1CCN(S(=O)(=O)c2ccc(Cl)nc2)CC1`, the % ACh max response was 50.1% [at 30 µM].

In the case of `CC(=O)N(Cc1ccccc1)CC1CCN(S(=O)(=O)c2ccc3occc3c2)CC1`, the % ACh max response is 8.25%.

Consider `CCN(Cc1ccccc1)C(=O)C1CCN(S(=O)(=O)Cc2ccc(Cl)cc2)CC1`, for which the % ACh max response is 16% [at 30 µM].

In the case of `CCN(Cc1ccccc1)C(=O)C1CCN(S(=O)(=O)c2ccc3cnn(C)c3c2)CC1`, the % ACh max response was 62.3% (active).

In the case of `O=C1N(Cc2ccccc2C(F)(F)F)CCCC12CCN(S(=O)(=O)c1ccc3[nH]ncc3c1)CC2`, the % ACh max response was 22.6%.

With `CCN(Cc1ccccc1C#N)C(=O)C1CCN(S(=O)(=O)c2ccc3cn[nH]c3c2)CC1`, the % ACh max response is 36.8%.

With `CCN(Cc1ccccc1)C(=O)C1CCN(S(=O)(=O)c2ccc(C(C)C)cc2)CC1`, the % ACh max response was 66.7% [at 30 µM] (active).

As to `CCN(Cc1ccccc1)C(=O)C1CCN(S(=O)(=O)c2ccc(OC)nc2)CC1`, the % ACh max response is 62.5% [at 30 µM] (active).

Consider `CCN(CC1CCN(S(=O)(=O)c2ccc3c(c2)OCCO3)CC1)C(=O)c1ccccc1`, for which the % ACh max response was 11.3%.

Regarding `CCN(Cc1ccccc1)C(=O)C1CCN(S(=O)(=O)c2ccccc2OC)CC1`, the % ACh max response is 28.1% [at 30 µM].

For the origin of these results see PubChem BioAssay AID743100 (Vanderbilt Specialized Chemistry Center, 2013).
